Experimental data taken from PubChem BioAssay (NCATS).
“And” between values parts separate entries of the source, which are not always exact repeats. Identical values can stand only once. Records with an inconclusive call do not appear. The source made the active and inactive calls. Unless noted, calls come from the whole dose curve; as a rule, active = well fitted curve in the direction sought with a large enough effect; inconclusive = small, poorly fitted or top-dose-only effect, or another doubt; inactive = no such curve, though single readings can be large; an effect the other way counts as inactive or inconclusive.

What was measured:
[1] = OV-KATE Cancer Cell Toxicity qHTS against the NCATS CANVASS Library (AID 1347345); note: potency is the fitted concentration of half-maximal effect
Summary of the method: (§1)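 Bortezomib titration and single-dose wells served as plate controls. Test compounds, 11 points, acted on 1000 cells/well for 72 h at 37 degrees C; CellTiter-Glo luminescence quantified remaining viable cells.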

[2] = HPAF-II Cancer Cell Toxicity qHTS against the NCATS CANVASS Library (AID 1347346); note: nearly all actives have a fitted effect of over 55% in size; note: potency is the fitted concentration of half-maximal effect
Summary of the method: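 First, HPAF-II cells are plated (1000 cells/well) and held 4 h at 37 degrees C. Next, compounds are pin-transferred as an 11-point series. After 72 h, CellTiter-Glo is added and luminescence measured.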

[3] = Panc-1005 Cancer Cell Toxicity qHTS against the NCATS CANVASS Library (AID 1347349); note: nearly all actives have a fitted effect of over 60% in size; note: potency is the fitted concentration of half-maximal effect
Summary of the method: as §1

[4] = COV-362 Cancer Cell Toxicity qHTS against the NCATS CANVASS Library (AID 1347352); note: potency is the fitted concentration of half-maximal effect
Summary of the method: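 First, 1000 cells go into each well and rest for 4 hours. Next, an 11-point dilution range is pinned in. Plates then incubate 72 hours before CellTiter-Glo addition and luminescence reading.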

[5] = HPAF-II 24hr Apoptosis Induction qHTS against the NCATS CANVASS Library (AID 1347356); note: 0% is about no effect
Summary of the method: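 Cells seeded at 500 per well, then compounds pin-transferred in an 11-point concentration series. After 24 hours at 37 degrees C, Caspase-Glo 3/7 was added and luminescence measured following 15 min at room temperature.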

[6] = HPAF-II 12hr Apoptosis Induction qHTS against the NCATS CANVASS Library (AID 1347358); note: 0% is about no effect
Summary of the method: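 Cells plated at 500 per well are dosed with compound and incubated 12 hours at 37 degrees C. Caspase-Glo 3/7 reagent is added and, after 15 min at room temperature, luminescence proportional to caspase activity is measured.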

[7] = HEK293 24hr Apoptosis Induction qHTS against the NCATS CANVASS Library (AID 1347359); note: 0% is about no effect
Summary of the method: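 Caspase-3/7 activation measured as luminescence from the DEVD-based Caspase-Glo reagent, 15 min at room temperature, following 24-hour compound treatment of HEK293 cells.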

[8] = biological target: Cytochrome P450 1A2 (Homo sapiens) (UniProt P05177); assay: p450-cyp1a2 (AID 410; calls by dose curve; note: potency is the fitted concentration of half-maximal effect;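 for activity change, negative = inhibition: -100% = full effect of reference inhibitor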)
Summary of the method: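 O-Demethylation of luciferin 6' methyl ether by human CYP1A2 is monitored as luciferase luminescence. Substrate sits at Km (100uM); enzyme is 20nM. Values are scaled to 57 uM furafylline as maximal inhibition.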

[9] = biological target: Glucocorticoid receptor (Homo sapiens) (UniProt P04150); assay: GR-EFC Redistribution (AID 451; calls by dose curve; note: potency is the fitted concentration of half-maximal effect); conditions: CHO-K1 GR-EFC translocation, beta-gal luminescence, 2 h
Summary of the method: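 Translocation of GR-ED fusion to nuclear EA restores b-gal, read by luminescence after 1 h room-temperature detection. Engineered CHO-K1 biosensor cells, 1,000/well, exposed 2 h at 37 C to titrations up to 46 uM final.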

[10] = biological target: Mitogen-activated protein kinase 10 (Mus musculus) (UniProt Q61831); assay: JNK3 AlphaScreen Assay (AID 530; active = well fitted curve in either direction with a large enough effect, not every such curve was filed as active;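 note: kinase came from lysate of stimulated human HepG2 cells; signal reports phosphorylation of biotinylated GST-cJun 1-79 at Ser73 with 10 µM ATP; % is set by controls: 0 for no effect and ±100 for the full control effect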)
Summary of the method: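 qHTS titrations with 15 min compound pre-incubation before adding ATP (10 uM final). Read-out: AlphaScreen of Ser73-phosphorylated biotin-GST-cJun using HepG2 lysate JNK3 activated by IL-1β and TNFα.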

[11] = qHTS Assay for Lipid Storage Modulators (AID 1519; calls by dose curve; for activity change, negative = inhibition: % is set by controls: 0 for no effect and ±100 for the full control effect); conditions: Drosophila S3 cells, BODIPY lipid droplet/cell ratio, laser cytometry, cells loaded with oleic acid
Summary of the method: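 Cells seeded at 5,000 per well were treated with compounds over a concentration series and loaded with oleic acid (400 uM, as added). Lipid droplet fluorescence (488 nm excitation, 500-530 nm channel) was read by laser-scanning cytometry and normalized to 20 uM Triacsin C.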

[12] = biological target: Ubiquitin carboxyl-terminal hydrolase 1 (Homo sapiens) (UniProt O94782); assay: Inhibitors of USP1/UAF1: Pilot qHTS (AID 504865);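 note: rhodamine fluorescence freed from ubiquitin-rhodamine substrate followed over time; top concentration of the series differs between compounds; % is set by controls: 0 for no effect and ±100 for the full control effect; nearly all actives have a fitted effect of over 35% in size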
Summary of the method: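 Enzyme-free wells gave the negative control, while test wells held 1nM USP1/UAF1 preincubated with compound for 15 min at room temperature. Ub-Rho at 150nM final started the reaction, and fluorescence at 480/540 nm was recorded kinetically.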

[13] = biological target: DNA dC->dU-editing enzyme APOBEC-3G (Homo sapiens) (UniProt Q9HC16); assay: qHTS for inhibitors of Vif-A3G interactions: Validation (AID 588379); note: 0% is about no effect
Summary of the method: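 Yellow fluorescence (Ex 488, Em 500-530) of Vif-coexpressing HeLa A3G-eYFP cells, scanned by Acumen cytometer, reports blocked A3G degradation. Cells plated at 700/well overnight at 37 deg C before compound addition, then a further overnight compound incubation at 37 deg C.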

[14] = test system: Zika virus NS2B-NS3 protease; assay: Primary screen GU AMC qHTS for Zika virus inhibitors (AID 1347154);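 note: 0% = no-inhibitor control and -100% = no-enzyme control; nearly all actives have a fitted effect of over 70% in size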
Summary of the method: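 Fluorogenic AMC-substrate cleavage by noncovalent NS2B-NS3 protease complex (25 nM, pH 8.0 Tris buffer with Tween 20) followed for 15 minutes at room temperature (~20% conversion). Percent inhibition from ex340/em450 signal change, fitted by 4-parameter Hill equation.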

[15] = biological target: Glucocorticoid receptor (Homo sapiens) (UniProt P04150); assay: GR-GFP Redistribution (AID 450;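 active = compounds whose dose series gives a full or clear partial fitted curve of increased nuclear translocation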; note: potency is the fitted concentration of half-maximal effect); conditions: U2OS GR-GFP nuclear translocation, laser cytometry, 2 h
[16] = biological target: 3',5'-cyclic-AMP phosphodiesterase 4B (Homo sapiens) (UniProt Q07343); assay: qHTS Assay for Inhibitors of PDE-IV (AID 607; active = well fitted activation curve with a large enough effect in the main read-out, with a control signal flat, not every such curve was filed as active; note: % of control where 0% means no effect)
Summary of the method: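 The readout is membrane depolarisation from a cAMP-sensing CNG channel, detected with a potential dye at ex 535/em 590. Cells were HEK293-derived (endogenous PDE-IV) at 1000 cells/well, titrated up to 22.9 uM final.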

[17] = biological target: Cytochrome P450 3A4 (Homo sapiens) (UniProt P08684); assay: qHTS Assay for Activators of Cytochrome P450 3A4 (AID 885); note: nearly all actives have a fitted effect of over 65% in size; note: potency is the fitted concentration of half-maximal effect
Summary of the method: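 Activators are scored by enhanced luminescence from CYP3A4 conversion of luciferin-PPXE (25uM, equal to KM) to luciferin, after 60 min at RT with an NADPH-regenerating system.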

[18] = AP1 Signaling Pathway (AID 357; active = well fitted curve in either direction with a large enough effect, not every such curve was filed as active;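 note: ME-180 reporter cells stimulated with EGF at its EC50 level; % is set by controls: 0 for no effect and ±100 for the full control effect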)
Summary of the method: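 In this screen, ME-180 cells in Opti-MEM with 0.5% dialyzed FBS received EC50 EGF and compound titrations for 5 h. AP-1 reporter beta-lactamase was detected via CCF4 ratio, giving AC50 for positive and negative modulators.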

[19] = biological target: Cytochrome P450 2D6 (Homo sapiens) (UniProt P10635); assay: qHTS Assay for Inhibitors and Substrates of Cytochrome P450 2D6 (AID 891); note: nearly all actives have a fitted effect of over 60% in size; note: potency is the fitted concentration of half-maximal effect
Summary of the method: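 Luminescent read-out of luciferin formed by 5 nM human CYP2D6 demethylating 30 uM Luciferin-ME EGE (Km level) over 60 min at room temperature after NADPH regeneration addition. Data normalized to full inhibition by 1.43 uM quinidine.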

[20] = Primary qHTS for small molecule stabilizers of the endoplasmic reticulum resident proteome: Secreted ER Calcium Modulated Protein (SERCaMP) assay (AID 1508630); note: % is set by controls: 0 for no effect and ±100 for the full control effect
Summary of the method: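 The SH-SY5Y reporter protocol was run at 3 concentrations up to 38.3 uM (primary) or 11 concentrations (follow-up): 16 h compound, 100 nM thapsigargin for 4 h, then extracellular luciferase luminescence.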

[21] = measured here: cell count channel max response
[22] = measured here: lipid channel max response

Chain of 3',5'-cyclic-AMP phosphodiesterase 4B (Homo sapiens) (Q07343 whole entry, looked up): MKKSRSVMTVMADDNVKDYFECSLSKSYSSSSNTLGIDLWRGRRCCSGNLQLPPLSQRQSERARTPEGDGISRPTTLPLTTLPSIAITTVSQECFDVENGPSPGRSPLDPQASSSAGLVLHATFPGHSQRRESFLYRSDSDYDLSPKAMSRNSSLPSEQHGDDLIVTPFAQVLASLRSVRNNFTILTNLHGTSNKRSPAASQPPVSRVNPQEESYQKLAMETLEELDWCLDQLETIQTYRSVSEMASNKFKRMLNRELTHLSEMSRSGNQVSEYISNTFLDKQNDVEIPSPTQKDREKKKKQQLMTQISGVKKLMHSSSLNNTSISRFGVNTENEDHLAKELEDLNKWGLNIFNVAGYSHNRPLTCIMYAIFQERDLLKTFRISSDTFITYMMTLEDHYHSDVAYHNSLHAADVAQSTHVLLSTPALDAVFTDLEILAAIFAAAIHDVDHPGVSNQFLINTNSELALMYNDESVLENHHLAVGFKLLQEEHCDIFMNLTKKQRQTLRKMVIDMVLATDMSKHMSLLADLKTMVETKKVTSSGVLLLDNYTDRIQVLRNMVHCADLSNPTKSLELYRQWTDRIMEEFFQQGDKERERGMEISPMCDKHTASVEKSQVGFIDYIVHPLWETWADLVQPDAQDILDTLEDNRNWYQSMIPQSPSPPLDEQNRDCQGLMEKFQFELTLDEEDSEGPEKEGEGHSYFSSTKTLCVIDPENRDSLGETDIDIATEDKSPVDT
Chain of Cytochrome P450 1A2 (Homo sapiens) (P05177 whole entry, looked up): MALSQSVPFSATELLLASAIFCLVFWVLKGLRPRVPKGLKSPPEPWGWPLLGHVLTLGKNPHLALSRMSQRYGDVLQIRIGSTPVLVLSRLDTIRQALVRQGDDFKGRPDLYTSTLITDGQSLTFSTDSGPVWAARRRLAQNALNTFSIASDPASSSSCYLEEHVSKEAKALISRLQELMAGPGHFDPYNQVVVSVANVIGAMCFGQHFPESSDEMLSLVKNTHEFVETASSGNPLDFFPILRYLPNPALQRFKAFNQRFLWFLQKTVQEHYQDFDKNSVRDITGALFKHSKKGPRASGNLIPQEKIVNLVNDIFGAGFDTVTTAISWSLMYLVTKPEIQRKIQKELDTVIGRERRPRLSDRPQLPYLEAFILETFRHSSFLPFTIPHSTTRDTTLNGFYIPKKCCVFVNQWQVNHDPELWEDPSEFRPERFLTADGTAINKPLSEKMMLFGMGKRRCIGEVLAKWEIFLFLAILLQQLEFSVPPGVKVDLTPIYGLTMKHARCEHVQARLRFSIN
Chain of Cytochrome P450 2D6 (Homo sapiens) (P10635 whole entry, looked up): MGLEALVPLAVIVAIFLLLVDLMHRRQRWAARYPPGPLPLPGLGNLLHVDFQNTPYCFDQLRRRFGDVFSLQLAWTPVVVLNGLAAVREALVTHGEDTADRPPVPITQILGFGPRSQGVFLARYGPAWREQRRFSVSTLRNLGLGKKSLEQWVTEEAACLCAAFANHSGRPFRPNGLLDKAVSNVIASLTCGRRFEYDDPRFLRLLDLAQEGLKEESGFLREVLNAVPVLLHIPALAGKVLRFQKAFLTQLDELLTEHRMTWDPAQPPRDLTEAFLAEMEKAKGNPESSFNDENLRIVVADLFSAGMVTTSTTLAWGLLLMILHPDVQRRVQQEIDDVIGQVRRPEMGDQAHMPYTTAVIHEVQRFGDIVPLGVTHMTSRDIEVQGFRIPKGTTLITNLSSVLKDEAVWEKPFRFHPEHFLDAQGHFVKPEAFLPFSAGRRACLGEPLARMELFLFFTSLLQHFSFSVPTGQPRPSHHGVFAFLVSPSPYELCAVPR
Chain of DNA dC->dU-editing enzyme APOBEC-3G (Homo sapiens) (Q9HC16 whole entry, looked up): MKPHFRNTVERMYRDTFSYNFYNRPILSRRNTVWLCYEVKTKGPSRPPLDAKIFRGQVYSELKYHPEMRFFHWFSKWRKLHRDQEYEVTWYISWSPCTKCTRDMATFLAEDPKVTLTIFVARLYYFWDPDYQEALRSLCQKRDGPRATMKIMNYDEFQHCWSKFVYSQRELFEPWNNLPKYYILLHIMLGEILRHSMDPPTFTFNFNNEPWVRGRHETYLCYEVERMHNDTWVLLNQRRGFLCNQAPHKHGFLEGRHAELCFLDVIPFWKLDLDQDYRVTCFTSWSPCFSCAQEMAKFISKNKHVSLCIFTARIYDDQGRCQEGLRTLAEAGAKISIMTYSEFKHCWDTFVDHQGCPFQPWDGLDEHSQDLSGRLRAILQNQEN
Chain of Glucocorticoid receptor (Homo sapiens) (P04150 whole entry, looked up, the tested form may be a part): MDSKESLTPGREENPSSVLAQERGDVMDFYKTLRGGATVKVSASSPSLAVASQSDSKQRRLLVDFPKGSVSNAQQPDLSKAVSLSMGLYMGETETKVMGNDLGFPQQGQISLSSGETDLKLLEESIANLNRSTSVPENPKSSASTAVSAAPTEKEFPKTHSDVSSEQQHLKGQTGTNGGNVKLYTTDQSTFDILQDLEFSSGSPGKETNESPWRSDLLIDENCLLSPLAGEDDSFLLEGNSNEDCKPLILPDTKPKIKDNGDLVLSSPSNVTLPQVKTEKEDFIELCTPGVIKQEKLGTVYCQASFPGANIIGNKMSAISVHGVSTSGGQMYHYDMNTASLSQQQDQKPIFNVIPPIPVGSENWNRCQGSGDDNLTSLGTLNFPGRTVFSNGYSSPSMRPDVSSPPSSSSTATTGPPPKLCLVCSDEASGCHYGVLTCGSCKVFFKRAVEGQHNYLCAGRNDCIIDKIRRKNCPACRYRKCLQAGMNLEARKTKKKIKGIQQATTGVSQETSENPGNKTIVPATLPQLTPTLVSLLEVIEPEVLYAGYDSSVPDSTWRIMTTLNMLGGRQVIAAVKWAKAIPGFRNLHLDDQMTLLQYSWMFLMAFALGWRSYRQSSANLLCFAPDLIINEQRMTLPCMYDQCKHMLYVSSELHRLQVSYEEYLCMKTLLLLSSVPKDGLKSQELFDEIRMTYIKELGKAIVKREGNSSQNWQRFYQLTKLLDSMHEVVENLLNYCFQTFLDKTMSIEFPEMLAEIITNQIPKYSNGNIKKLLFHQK
Chain of Ubiquitin carboxyl-terminal hydrolase 1 (Homo sapiens) (O94782 whole entry, looked up): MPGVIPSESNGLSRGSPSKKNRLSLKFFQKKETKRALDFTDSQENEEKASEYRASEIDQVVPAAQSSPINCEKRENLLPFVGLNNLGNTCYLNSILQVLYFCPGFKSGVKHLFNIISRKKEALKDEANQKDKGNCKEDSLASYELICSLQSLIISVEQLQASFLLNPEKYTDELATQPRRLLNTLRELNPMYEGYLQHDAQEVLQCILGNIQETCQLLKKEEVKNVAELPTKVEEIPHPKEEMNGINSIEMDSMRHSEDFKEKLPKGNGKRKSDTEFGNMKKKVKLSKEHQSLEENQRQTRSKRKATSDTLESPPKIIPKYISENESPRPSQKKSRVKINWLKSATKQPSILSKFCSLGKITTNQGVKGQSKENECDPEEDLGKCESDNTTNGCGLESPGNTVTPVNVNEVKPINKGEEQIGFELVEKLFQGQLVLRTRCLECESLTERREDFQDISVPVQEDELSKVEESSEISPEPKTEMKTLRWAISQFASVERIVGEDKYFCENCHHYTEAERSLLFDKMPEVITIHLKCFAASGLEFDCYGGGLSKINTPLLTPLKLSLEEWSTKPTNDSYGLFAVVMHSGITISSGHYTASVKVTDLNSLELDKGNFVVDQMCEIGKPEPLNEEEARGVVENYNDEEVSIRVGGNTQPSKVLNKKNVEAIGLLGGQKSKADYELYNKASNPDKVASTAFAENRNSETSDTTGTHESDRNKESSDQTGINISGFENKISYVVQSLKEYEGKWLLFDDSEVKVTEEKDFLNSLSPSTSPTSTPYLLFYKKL
Chain of Cytochrome P450 3A4 (Homo sapiens) (P08684 whole entry, looked up): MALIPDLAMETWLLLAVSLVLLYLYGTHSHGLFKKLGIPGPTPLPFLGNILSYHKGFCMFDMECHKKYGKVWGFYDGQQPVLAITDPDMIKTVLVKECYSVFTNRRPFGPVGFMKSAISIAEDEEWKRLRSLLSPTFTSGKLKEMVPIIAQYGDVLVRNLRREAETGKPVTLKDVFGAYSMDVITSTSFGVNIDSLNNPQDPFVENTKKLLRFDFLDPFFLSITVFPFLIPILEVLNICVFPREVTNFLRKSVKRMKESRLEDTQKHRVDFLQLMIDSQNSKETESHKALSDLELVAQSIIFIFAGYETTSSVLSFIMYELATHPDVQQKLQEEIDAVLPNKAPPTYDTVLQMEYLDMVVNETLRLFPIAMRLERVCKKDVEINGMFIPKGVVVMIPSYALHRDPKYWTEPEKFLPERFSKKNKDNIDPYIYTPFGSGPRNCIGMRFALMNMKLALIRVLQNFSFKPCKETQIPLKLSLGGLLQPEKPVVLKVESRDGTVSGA

CCN1C[C@]2(C)CC[C@@H](O)[C@]34C1[C@H](C[C@H]23)C12CCC(CC14)[C@](O)(CO)[C@H]2O (stereo partly drawn)
inactive: Potency [1] | Potency [2] | Potency [3] | Potency [4] | outcome [5] | outcome [6] | Potency [7]

N[C@@H](Cn1ccc(=O)n(Cc2ccc(C(=O)O)cc2)c1=O)C(=O)O
inactive: Potency [8] | Potency [9] > 46 µM | outcome [10] | activity change, negative = inhibition ([11]; at 57.5 µM (top of the series)) 0.903% | Potency [12] | Potency [13] | Potency [14]
-1.3%: max response [11, 22]
-1.53%: max response [11, 21]

CC1(C)N(O)C(c2ccc(C(=O)O)cc2)=[N+]([O-])C1(C)C
active: Potency [8] 31.6 µM
inactive: Potency [15] > 46 µM | Potency [9] > 46 µM | outcome [10] | Potency [13] | Potency [14]

CC(C)n1cnc2c(C(=O)N[C@H]3CN4CCC3CC4)cc(Cl)cc21
19.1%: max response [11, 22]
inactive: Potency [15] > 46 µM | Potency [9] > 46 µM | Potency [16] | activity change, negative = inhibition ([11]; at 57.5 µM (top of the series)) 2.71% | Potency [12] | Potency [13] | Potency [14]
active: Potency [17] 31.6 µM
14.7%: max response [11, 21]

CC(=O)N[C@H]1CCN2CCC[C@H]12
inactive: Potency [1] | Potency [2] | Potency [3] | Potency [4] | outcome [5] | outcome [6] | Potency [7]

O=C(Cc1ccc(Cl)c(Cl)c1)N1CCCC[C@H]1CN1CCCC1
inactive: outcome [18] | Potency [8] | Potency [15] > 46 µM | Potency [9] > 46 µM | outcome [10] | Potency [16] | Potency [17] | Potency [13] | Potency [14]
active: Potency [19] 7.94 µM and 2.51 µM

C[C@@H](N)Cn1ccc2cc(F)c(Cl)cc21
inactive: Potency [15] > 46 µM | Potency [9] > 46 µM | outcome [10] | Potency [16] | Potency [17] | Potency [12] | Potency [13] | Potency [14]
active: Potency [8] 0.0501 µM

CN1[C@@H]2CC[C@H]1CC(OC(=O)N1Cc3ccccc3NC1=O)C2 (stereo partly drawn)
inactive: Potency [14] | Potency [20]

CO[C@@H](/C=C/CC/C=C/C(=O)O)[C@@H](O)[C@H](C)/C=C(\C)[C@@H](O)[C@H](C)C(=O)CCCC1CC(=O)NC(=O)C1
inactive: Potency [1] | Potency [2] | Potency [3] | Potency [4] | outcome [5] | outcome [6] | Potency [7]

N[C@H](C(=O)O)c1cc(=O)[nH]o1
-3.07%: max response [11, 21]
-3.59%: max response [11, 22]
inactive: outcome [18] | Potency [8] | Potency [9] > 46 µM | outcome [10] | Potency [16] | Potency [19] | activity change, negative = inhibition ([11]; at 57.5 µM (top of the series)) 3.47% | Potency [13] | Potency [14]

C=CCN1CC[C@]23c4c5ccc(O)c4O[C@@H]2C(=O)CC[C@]3(O)[C@H]1C5
inactive: outcome [18] | outcome [10] | activity change, negative = inhibition ([11]; at 25.7 µM (top of the series)) -1.11% | activity change, negative = inhibition ([11]; at 57.5 µM (top of the series)) 5.83% | Potency [12] | Potency [13] | Potency [14]
3.55% and 28.2%: max response [11, 22]
1.84% and 18.9%: max response [11, 21]

CC1=CC2CC[C@@H]3[C@@H](C)C[C@H](C)[C@@H](C1)N23 (stereo partly drawn)
inactive: Potency [1] | Potency [2] | Potency [3] | Potency [4] | outcome [5] | outcome [6] | Potency [7]

CCC[C@H]1CC[C@H]2[C@H](C)CCC[C@H]2N1
inactive: Potency [1] | Potency [2] | Potency [3] | Potency [4] | outcome [5] | outcome [6] | Potency [7]

O[C@H]1CCCC[C@H]1N1CCC(c2ccccc2)CC1
inactive: outcome [18] | Potency [15] > 20.6 µM and > 46 µM | Potency [9] > 20.6 µM and > 46 µM | outcome [10] | Potency [16] | activity change, negative = inhibition ([11]; at 25.7 µM (top of the series)) 0.444% | activity change, negative = inhibition ([11]; at 57.5 µM (top of the series)) 0.117% | Potency [12] | Potency [13] | Potency [14]
-12.1% and 1.1%: max response [11, 21]
-11.1% and -2.26%: max response [11, 22]

CCCCC1(C2CCCC2)Cc2cc(OCCCC(=O)O)c(Cl)c(Cl)c2C1=O (stereo not drawn)
inactive: Potency [14] | Potency [20]

CNCCc1ccc(O)cc1
inactive: Potency [1] | Potency [2] | Potency [3] | Potency [4] | outcome [5] | outcome [6] | Potency [7]

COc1ccc(C23Oc4cc(OC)cc(OC)c4[C@](O)([C@H](c4ccccc4)C2C(=O)NCCCCNC(=O)c2ccccc2)[C@@H]3O)cc1 (stereo partly drawn)
inactive: Potency [1] | Potency [2] | Potency [3] | Potency [4] | outcome [5] | outcome [6] | Potency [7]

CC[N@@+]1([O-])C[C@]2(C)CC[C@@H](O)[C@@]34C5C[C@H]6CC[C@@]5(C(C[C@H]23)C41)[C@H](O)[C@@]6(O)CO (stereo partly drawn)
inactive: Potency [1] | Potency [2] | Potency [3] | Potency [4] | outcome [5] | outcome [6] | Potency [7]

O=C(c1ccccc1O)c1[nH]c(Cl)c(Cl)c1-n1c(C(=O)c2ccccc2O)cc(Cl)c1Cl
inactive: outcome [5] | outcome [6] | Potency [7]
active: Potency [1] 5.94 µM | Potency [2] 1.33 µM | Potency [3] 2.11 µM | Potency [4] 2.11 µM
